Assay [1] can be described thus: inhibitors of TNFa-induced NFkB p65 translocation, primary screen, imaging, HUVEC, MLSMR starter and 10KST1 sets (AID 438;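 active = inhibition above 20% together with a positive visual image hit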;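 also: compound added about 3h40 before a 20 min TNFalpha stimulation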;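 as to inhibition: signal is the nuclear over cytoplasmic p65 intensity ratio per well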). To be noted: HUVEC TNFa-induced p65 nuclear translocation; cell count: measured here: nuclei count (cytotoxicity indicator), at 2.08 µM; inhibition: at 2 µM, stronger effect = higher value, 0% TNFa-plus-vehicle, 100% no-TNFa wells.
The nature of assay [2]: inhibitors of mutant huntingtin aggregation, primary screen, imaging, exon1htt(103Q)mCFP cells, high-content imaging (AID 483;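 active = visual image review flags a hit and inhibition of aggregation exceeds 20%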;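 also: compound exposure lasted 3 days before fixation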;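 as to nuclei count: percent of the per-plate median nuclei count of sample wells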). The settings on record: exon1htt(103Q)mCFP cell line, aggregate imaging, at 2 µM; inhibition of aggregation: stronger effect = higher value; nuclei count: measured here: cell count, toxicity.
Assay [3] is described as follows: inhibitors of E-selectin induction by TNFa, primary screen, imaging, HUVEC, immunofluorescence, MLSMR starter and 10KST1 sets (AID 487;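 active = visually confirmed hit in the image check and inhibition above 20%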;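 as to inhibition: signal is fraction of cell area covered by stained E-selectin grains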;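 as to nuclei count: 100% = median nuclei count of all wells on the same plate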). The settings on record: HUVEC TNFalpha-induced E-selectin immunofluorescence imaging, at 2 µM; inhibition: stronger effect = higher value; nuclei count: measured here: cell number, toxicity.
In assay [4] the target is Voltage-gated potassium channel subunit beta-2 (Rattus norvegicus) (UniProt P62483). Description: KvBeta enzyme negative modulators, primary screen, biochemical, NADPH fluorescence (AID 622;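 active = fluorescence slope higher than the sample average by over 3 SD, cut at about -0.22 in these data, passing the limit was not always enough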;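 also: slope of raw intensity against log time taken from 70 to 1610 s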). To be noted: recombinant KvBeta, 4-cyanobenzaldehyde reduction, at 10 µM, stronger effect = higher value.
Sequence of Voltage-gated potassium channel subunit beta-2 (Rattus norvegicus) (P62483 whole entry, looked up): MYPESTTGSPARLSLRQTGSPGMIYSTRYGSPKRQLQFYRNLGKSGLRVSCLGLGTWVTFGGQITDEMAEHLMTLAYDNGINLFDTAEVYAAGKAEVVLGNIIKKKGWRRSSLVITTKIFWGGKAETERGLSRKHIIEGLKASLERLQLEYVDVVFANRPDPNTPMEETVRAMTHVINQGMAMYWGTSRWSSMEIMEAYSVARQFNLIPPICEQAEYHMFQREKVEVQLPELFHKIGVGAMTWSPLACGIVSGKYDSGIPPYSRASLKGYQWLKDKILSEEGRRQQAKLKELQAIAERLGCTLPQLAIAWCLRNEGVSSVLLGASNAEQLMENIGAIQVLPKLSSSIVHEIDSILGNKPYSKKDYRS
For assay [5] the target is unchanged. Description: KvBeta positive modulators, primary screen, biochemical, NADPH fluorescence (AID 623;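 active = NADPH fluorescence slope more negative than the mean of all samples by about 3 SD, 99.7% confidence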;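 also: fluorescence intensity change per second fitted from 20 to 320 s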). To be noted: Recombinant KvBeta, NADPH fluorescence decrease slope, 10 min; at 10 µM; stronger effect = lower value.
For assay [6], the target named is Alpha-2C adrenergic receptor (Homo sapiens) (UniProt P18825). Kind of assay: modulators of alpha2C/GIRK thallium flux, primary screen, cell-based, HEK293 alpha2C/GIRK1/2 (AID 624;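 active = fluorescence slope after compound addition differing from the mean of all screened samples at 99.7% confidence, in either direction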;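 also: slope of fluorescence ratio to pre-addition baseline per second over 15 to 24 s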). To be noted: thallium flux BTC fluorescence, at 10 µM, actives lie on both sides.
Sequence of Alpha-2C adrenergic receptor (Homo sapiens) (P18825 whole entry, looked up): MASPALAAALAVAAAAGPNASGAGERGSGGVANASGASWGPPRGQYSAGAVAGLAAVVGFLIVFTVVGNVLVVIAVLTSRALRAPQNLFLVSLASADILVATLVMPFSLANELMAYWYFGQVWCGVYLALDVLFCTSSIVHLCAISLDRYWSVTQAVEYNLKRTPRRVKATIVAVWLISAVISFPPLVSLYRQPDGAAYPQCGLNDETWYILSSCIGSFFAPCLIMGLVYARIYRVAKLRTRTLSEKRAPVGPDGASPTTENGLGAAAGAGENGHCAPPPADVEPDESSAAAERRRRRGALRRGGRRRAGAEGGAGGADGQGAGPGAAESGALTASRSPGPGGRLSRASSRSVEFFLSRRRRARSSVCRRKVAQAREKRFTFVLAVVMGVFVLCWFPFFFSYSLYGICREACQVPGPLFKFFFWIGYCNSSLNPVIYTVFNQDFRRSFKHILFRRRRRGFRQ
Assay [7] is described as follows: inhibitors of Sendai virus-induced IRF3 signaling, primary screen, TLR/RLR signaling modifier project, cell-based, Sendai virus stimulus, luciferase, 10K MLSCN set (AID 602276;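 active = inhibition at or above 50% at 10 µM; inactive = inhibition below 50%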;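 also: firefly luciferase from ISG56 promoter only with Renilla not read in this screen; 0% = Sendai virus plus DMSO and 100% = medium plus DMSO without virus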). The settings on record: HEK293 RL24 IRF3 luciferase reporter, at 10 µM, stronger effect = higher value.
Assay [8] can be described thus: inhibitors of poly I:C-induced TLR3 signaling, primary screen, cell-based, poly I:C stimulus, luciferase, 10K MLSCN set (AID 602277). To be noted: HEK293-TLR3 RL24 IRF3 luciferase reporter, at 10 µM, stronger effect = higher value.

From PubChem BioAssay come the findings set out here.

The structures appear in SMILES notation. Active and inactive are the calls of the source.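 The calls were made as follows, unless noted: active = inhibition of the reporter signal at or above 50%; inactive = inhibition below 50%.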

With `OC(CN1CCN(c2ccccc2)CC1)c1ccc2c(c1)CCN2` (centres undefined), the cell count in assay [1] is 604. The inhibition in assay [1] was -1.6% (inactive); in assay [3], -60.6% (inactive); in assay [7] it was 6.89% (inactive); in assay [8] it was 32.4% (inactive). In addition, the inhibition of aggregation in assay [2] is 9.3% (inactive). The nuclei count in assay [2] came to 82.3%; in assay [3], 108%. Moreover, the fluorescence slope in assay [4] is -0.571 (inactive). The NADPH fluorescence slope in assay [5] is -2.8e-05 (inactive). The slope in assay [6] was 0.00657 (inactive).
For the molecule `COc1ccc(C2c3c(oc4ccccc4c3=O)C(=O)N2c2ccc(C)cn2)cc1OC` (centres undefined), the cell count in assay [1] worked out at 865. For the same molecule, the inhibition in assay [1] is 0% (inactive); in assay [3], -34.6% (inactive); in assay [7] it was -0.686% (inactive); in assay [8], -4.49% (inactive). Also, the inhibition of aggregation in assay [2] is -13.4% (inactive). Further, the nuclei count was found to be 75% in assay [2] and 103% in assay [3]. Further, the fluorescence slope in assay [4] was -0.605 (inactive). For the same molecule, the NADPH fluorescence slope in assay [5] was 6.8e-06 (inactive). In assay [6], the slope was 0.00601 (inactive).
`O=C(Nc1cccnc1)c1noc2c1CCCCC2`: the cell count in assay [1] is 253. Besides, the inhibition in assay [1] is -3.9% (inactive); in assay [3], -1.4% (inactive); in assay [7], 33.4% (inactive); in assay [8], -4.09% (inactive). Moreover, in assay [2], the inhibition of aggregation was 14.8% (inactive). Moreover, the figures for the nuclei count in assay [2] and in assay [3] were 98.5% and 113%, respectively. Further, the fluorescence slope in assay [4] was -0.325 (inactive). The NADPH fluorescence slope in assay [5] was -1.6e-05 (inactive). The slope in assay [6] was 0.00304 (inactive).
Regarding `COC(=O)Cc1c(C)nc2nc[nH]n2c1=O`, the cell count in assay [1] was found to be 648. Moreover, the inhibition in assay [1] was -6% (inactive); in assay [3], -21.9% (inactive); in assay [7] it was 8.47% (inactive); in assay [8], 13.4% (inactive). Also, the inhibition of aggregation in assay [2] is 2.1% (inactive). Besides, the figures for the nuclei count in assay [2] and in assay [3] were 103% and 104%, respectively. Moreover, the fluorescence slope in assay [4] is -0.313 (inactive). Also, the NADPH fluorescence slope in assay [5] was -4e-05 (inactive). Besides, the slope in assay [6] was 0.0059 (inactive).
`O=C(c1ccco1)N1CCN(/C(=N/S(=O)(=O)c2cccs2)c2ccccc2Cl)CC1`: the cell count in assay [1] was found to be 852. The inhibition in assay [1] was -5.6% (inactive); in assay [3] it was 33.2% (inactive); in assay [7] it was -2.11% (inactive); in assay [8], 12.2% (inactive). In addition, the inhibition of aggregation in assay [2] was 2.4% (inactive). For the same molecule, the nuclei count was 103% in assay [2] and 95.1% in assay [3]. The fluorescence slope in assay [4] is -0.491 (inactive). In addition, the NADPH fluorescence slope in assay [5] is -5.1e-05 (inactive). In addition, the slope in assay [6] was 0.00477 (inactive).
Regarding `Cc1ccc2nc(-c3ccccn3)cc(C(=O)N3CCN(c4ncccn4)CC3)c2c1`, the cell count in assay [1] turned out to be 367. Also, the inhibition is -5.9% (inactive) in assay [1], 6% (inactive) in assay [3], 4.96% (inactive) in assay [7] and 8.03% (inactive) in assay [8]. In assay [2], the inhibition of aggregation is 0% (inactive). Moreover, the values for the nuclei count in assay [2] and in assay [3] were 107% and 115%, respectively. Besides, the fluorescence slope in assay [4] was -0.346 (inactive). The NADPH fluorescence slope in assay [5] is -5.1e-05 (inactive). The slope in assay [6] is 0.00536 (inactive).
Regarding `O=C(Oc1ccc2ccc(OC(=O)N3CCOCC3)cc2c1)N1CCOCC1`, the cell count in assay [1] was determined as 388. Moreover, the inhibition in assay [1] is 6.8% (inactive); in assay [3] it was -7.5% (inactive); in assay [7] it was -2.44% (inactive); in assay [8] it was -16.2% (inactive). For the same molecule, the inhibition of aggregation in assay [2] is -8.9% (inactive). Moreover, the nuclei count worked out at 107% in assay [2] and 111% in assay [3]. For the same molecule, the fluorescence slope in assay [4] was -0.238 (inactive). In assay [5], the NADPH fluorescence slope was -1.6e-05 (inactive). The slope in assay [6] was 0.00539 (inactive).
For `CCCCn1c2c(c3ccccc31)CCc1nonc1-2`, in assay [1], the cell count worked out at 664. In addition, the inhibition in assay [1] is -4% (inactive); in assay [3] it was -16.7% (inactive); in assay [7], -16.3% (inactive); in assay [8], 13.4% (inactive). Further, in assay [2], the inhibition of aggregation was 8.5% (inactive). For the same molecule, the nuclei count was 75.1% in assay [2] and 100% in assay [3]. The fluorescence slope in assay [4] was -0.601 (inactive). In addition, the NADPH fluorescence slope in assay [5] was 4.9e-06 (inactive). Moreover, the slope in assay [6] is 0.00755 (inactive).
Take `CC1(C)OC(=O)C(=CNc2ccccc2F)C(=O)O1`: the cell count in assay [1] worked out at 604. Further, the inhibition in assay [1] was -9.5% (inactive); in assay [3], 22.8% (inactive); in assay [7] it was 14.1% (inactive); in assay [8] it was 28% (inactive). Also, the inhibition of aggregation in assay [2] is 29.9% (inactive). Besides, the nuclei count in assay [2] was 95.6%; in assay [3], 96.8%. Further, the fluorescence slope in assay [4] is -0.606 (inactive). For the same molecule, the NADPH fluorescence slope in assay [5] is -1.2e-05 (inactive). Also, the slope in assay [6] is 0.0057 (inactive).
Turning to `O=C(CSc1ncnc2c1oc1ccccc12)NCc1ccco1`, the cell count in assay [1] stood at 398. Besides, the inhibition was 1.5% (inactive) in assay [1], -38.6% (inactive) in assay [3], 15.1% (inactive) in assay [7] and 25% (inactive) in assay [8]. For the same molecule, the inhibition of aggregation in assay [2] is -6.6% (inactive). Besides, the nuclei count in assay [2] is 99.3%; in assay [3], 105%. In addition, the fluorescence slope in assay [4] was -0.61 (inactive). Moreover, the NADPH fluorescence slope in assay [5] was -2.9e-05 (inactive). Further, the slope in assay [6] is 0.00442 (inactive).
Regarding `Cc1c(C(=O)OCC(C)C)[nH]c2c1C(=O)CC(c1ccco1)C2` (centres undefined), in assay [1], the cell count was determined as 464. The inhibition in assay [1] is 8.4% (inactive); in assay [3], -91.9% (inactive); in assay [7] it was 75.6% (active); in assay [8], 76.5% (active). Also, in assay [2], the inhibition of aggregation was -226% (inactive). In addition, the nuclei count in assay [2] was 4%; in assay [3] it was 96.5%. Further, the fluorescence slope in assay [4] is -0.492 (inactive). The NADPH fluorescence slope in assay [5] was -3.2e-07 (inactive). The slope in assay [6] is 0.00635 (inactive).
`CC1CCCN(C(=O)CN2C(=O)c3ccccc3C2=O)C1` (centres undefined): the cell count in assay [1] stood at 432. Besides, the inhibition in assay [1] is 4.9% (inactive); in assay [3], -27.3% (inactive); in assay [7] it was 14.5% (inactive); in assay [8], 20.6% (inactive). Moreover, the inhibition of aggregation in assay [2] is 15.5% (inactive). Moreover, the nuclei count in assay [2] worked out at 136%; in assay [3], 102%. Further, in assay [4], the fluorescence slope is -0.272 (inactive). Besides, the NADPH fluorescence slope in assay [5] is -3.7e-05 (inactive). Also, the slope in assay [6] is 0.00658 (inactive).
With `CCOC(=O)COc1ccc(C2NC(C(=O)O)CS2)cc1` (centres undefined), the cell count in assay [1] was determined as 367. In addition, the inhibition was -9.6% (inactive) in assay [1], -4.8% (inactive) in assay [3], 12.5% (inactive) in assay [7] and 13% (inactive) in assay [8]. The inhibition of aggregation in assay [2] was 9.8% (inactive). In addition, the nuclei count in assay [2] was 55.1%; in assay [3], 97.6%. Moreover, in assay [4], the fluorescence slope is -0.381 (inactive). Moreover, in assay [5], the NADPH fluorescence slope is -1.3e-05 (inactive). Besides, in assay [6], the slope was 0.00376 (inactive).
As for `Cc1ccc(C2C(C(=O)c3sc(C)nc3C)=C(O)C(=O)N2CCN(C)C)o1` (centres undefined), the cell count in assay [1] stood at 387. Moreover, the inhibition in assay [1] is -7.6% (inactive); in assay [3], -161% (inactive); in assay [7], 7.21% (inactive); in assay [8] it was 6.57% (inactive). Moreover, the inhibition of aggregation in assay [2] is -12.7% (inactive). For the same molecule, the nuclei count came to 107% in assay [2] and 127% in assay [3]. The fluorescence slope in assay [4] is -0.351 (inactive). In addition, the NADPH fluorescence slope in assay [5] is -4.5e-05 (inactive). Further, the slope in assay [6] was 0.00504 (inactive).
